Compounds with a hit are over-represented: about 3.7% of the library has one in this group of screens.
S2 tox = cell viability loss in ATXN counter-screen. S2 cells (HEK-293 line with an ATXN2-luciferase reporter) viability, CellTiter-Fluor protease fluorescence, 24 h. Potency, µM (top dose mostly 56.7 µM), actives largely listed as cytotoxic. hit rate 0.49% among 400,000. AID 651635; note: nearly all actives have a fitted effect of over 40% in size
ATXN2 expr inh = inhibitors of ATXN2 expression; HEK-293 ATXN2-luciferase reporter, luminescence, 24 h; Potency, µM (series often up to 57 µM), inactives show top-dose activity change, negative = inhibition, usual class: inhibitors; hit rate 0.72% among 360,000; note: % is set by controls: 0 for no effect and ±100 for the full control effect; nearly all actives have a fitted effect of over 55% in size
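ATXN2-luciferase reporter cells (luciferase flanked by upstream and downstream ATXN2 gene portions) were treated 24 h at 37 °C with compounds at up to 57 uM. SteadyGlo luminescence gave expression; GF-AFC fluorescence gave viability.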
TGFb SMAD3 inh = blocks TGF-b signaling | HepG2 CAGA-GFP TGF-b/SMAD3 reporter, GFP fluorescence, 18 h; TGF-beta stimulated, 500 pg/mL final | Potency, µM (doses to about 46.1 µM), without a hit: top-dose activity, negative = inhibition, most hits filed as inhibitors | hit rate 1.2% among 410,000 | AID 588855; note: % is set by controls: 0 for no effect and ±100 for the full control effect; nearly all actives have a fitted effect of over 65% in size
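HEPG2 CAGA-GFP, 1000 cells/well; 2 h settle, 37 C; cpd via pin tool; TGF-b 500 pg/mL final; 18 h, 37 C; GFP imaging ex488/em500-530; %Activity normalised to -TGF-b and +DMSO controls; CRC fit, curve class.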
HepG2 tox = counter-screen for TGF-b inhibitors: cytotoxicity in HepG2 cells; Potency, µM (series often up to 46.1 µM), for the others: at the highest dose activity change, negative = cytotoxicity, usual class: cytotoxic; HepG2 CAGA-GFP viability, ATP luminescence, 18 h; AID 588856; hit rate 0.76% among 410,000
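HepG2 CAGA-GFP cells (1000/well, DMEM with 1% FBS) received compound, then TGF-beta at 500 pg/mL final, and were incubated 18 hours at 37 degrees C. Viability was read by CellTiter-Glo luminescence. Media-only wells were set as complete cell-killing and DMSO as no toxicity.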
GLP-1R agonist = activates the human GLP-1 receptor; P43220; HEK293 GLP-1R CRE-luciferase, luminescence, 4-6 h; cells express a hypersensitive GLP-1R form; Potency, µM (highest dose often 45.6 µM), for inactives: at the highest dose activation, actives largely listed as activators; hit rate 0.007% among 380,000; AID 624172; note: % of control where 0% means no effect
Target sequence (P43220 whole entry, looked up): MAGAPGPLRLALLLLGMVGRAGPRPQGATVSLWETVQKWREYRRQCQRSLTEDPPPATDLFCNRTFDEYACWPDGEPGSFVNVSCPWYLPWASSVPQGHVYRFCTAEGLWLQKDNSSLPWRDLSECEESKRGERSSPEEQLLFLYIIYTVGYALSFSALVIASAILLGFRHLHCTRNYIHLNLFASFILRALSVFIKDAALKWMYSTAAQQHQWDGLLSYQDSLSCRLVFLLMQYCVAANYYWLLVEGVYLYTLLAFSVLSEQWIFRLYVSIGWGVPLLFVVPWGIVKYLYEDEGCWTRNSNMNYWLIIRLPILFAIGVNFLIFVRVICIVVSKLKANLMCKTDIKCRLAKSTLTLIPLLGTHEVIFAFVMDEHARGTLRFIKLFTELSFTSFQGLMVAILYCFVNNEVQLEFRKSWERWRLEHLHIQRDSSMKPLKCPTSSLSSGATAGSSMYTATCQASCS
GLP-1R inv ag = GLP-1 receptor (human) inverse agonism; HEK293 GLP-1R CRE-luciferase, luminescence, 24 h; GLP-1R form is constitutively active; P43220; Potency, µM (highest dose often 38.3 µM), for inactives: at the highest dose activity change, negative = inhibition, hits mostly inhibitors; hit rate 1.6% among 410,000; note: % is set by controls: 0 for no effect and ±100 for the full control effect; nearly all actives have a fitted effect of over 55% in size
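Assay principle: reduced luminescence from a cAMP-responsive reporter in HEK293 cells co-expressing a constitutively active GLP-1R. Conditions: 24 hr compound incubation, 37 deg C, 5% CO2.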
* = called active by the depositor; i = inactive; ? = inconclusive; nt = not tested or not shown. Calls come from the whole dose curve; as a rule, active = well fitted curve in the direction sought with a large enough effect; inconclusive = small, poorly fitted or top-dose-only effect, or another doubt; inactive = no such curve, though single readings can be large; an effect the other way counts as inactive or inconclusive. Potency is the fitted concentration of half-maximal effect.

SMILES | S2 tox | ATXN2 expr inh | TGFb SMAD3 inh | HepG2 tox | GLP-1R agonist | GLP-1R inv ag
O=S(=O)(NCc1c(Cl)cccc1Oc1ccccc1)c1ccccc1 | i | -32.2% | ? | -52.9% | 5.2% | 10µM*
O=C(CS(=O)(=O)c1nc(-c2ccc(Cl)cc2)cn1-c1ccccc1)Nc1ccc(F)cc1F | i | 9.8% | ? | -9.2% | nt | ?
Cc1ccc(CNC(=O)c2ccc3c(c2)CCN3S(=O)(=O)c2ccccc2)cc1 | ? | 11.9% | -3.8% | -2.6% | nt | -33.0%
Cc1ccc(C(=O)N/N=C/c2cn(Cc3ccccc3)c3ccccc23)cn1 | i | nt | 1.58µM* | 0.562µM* | 12.4% | ?
COc1cc(/C=C/CN2CCOc3ccc(C(O)c4cccnc4)cc3C2)ccc1O (stereo not given) | i | nt | nt | nt | nt | nt
COC(=O)[C@@]12C[C@@H](CC(=O)NCCCCc3ccccc3)C(=O)N(Cc3ccco3)C1=CCC(C)(C)C2 | nt | nt | nt | nt | nt | 10µM*
CC(C)CSc1nnc(CNC(=O)c2ccccn2)n1C | i | nt | nt | nt | nt | nt
Cc1ccc(Cl)cc1NC(=S)NCCCSC1CCCCC1 | i | -10.2% | 11.2µM* | -44.9% | 4.3% | ?
CS(=O)(=O)c1ccc(C(=O)NCCN2C(=O)S/C(=C\c3cccnc3)C2=O)cc1[N+](=O)[O-] | nt | nt | 14.1µM* | -142.1% | -6.4% | ?
O=C(Cn1c2c(c(-c3ccccc3)cc1=O)CCCC2)N1CCCCCC1 | i | -23.5% | 2.9% | -23.7% | 3.2% | 12.6µM*
S=C(NCCCc1cnc[nH]1)NCCCN(CCc1ccc(Cl)cc1)c1ccc(Br)cn1 | nt | nt | ? | 10µM* | nt | nt
Cc1ccc(NC(=O)c2cnn3c2NC(=C2CC2)C=C3C(F)F)cc1 | nt | nt | 18.0% | 10.0% | nt | nt
Nc1c(C(=O)c2ccccc2)sc(Nc2ccc(Cl)c(Cl)c2)c1C(=O)Nc1ccccc1 | nt | ? | ? | 7.94µM* | nt | ?
OC[C@H]1O[C@H](O[C@]2(CCl)O[C@H](CCl)[C@@H](O)[C@@H]2O)[C@H](O)[C@@H](O)[C@H]1Cl | i | 7.8% | nt | nt | nt | nt
COc1cccc(NC(=O)CN(C)C(=O)Cc2ccc3c(c2)CCC3)c1 | i | 0.4% | -7.9% | 0.9% | 1.5% | ?
Cc1c(CCCN)c2ccccc2n1Cc1ccccc1 | ? | ? | ? | 15.8µM* | 5.9% | ?
CCOc1ccc(C(O)(c2ccccc2OC)C(CN2CCCC2)c2ccccc2)cc1 (stereo not given) | ? | -32.2% | ? | -9.2% | -3.4% | ?
Cn1nnnc1Sc1ncnc2scc(-c3cccc(C(F)(F)F)c3)c12 | 15.8µM* | 14.1µM* | ? | -111.7% | -8.7% | nt
CCOc1ccc(-c2[nH]ncc2-c2csc(C)n2)c(O)c1 | i | -2.8% | 6.0% | -1.9% | 9.2% | -19.5%
CN(CC(=O)Nc1ccc(OC(F)(F)F)cc1)C(=O)Cc1ccc2c(c1)CCC2 | i | -7.1% | -9.4% | -25.3% | 1.5% | 5.62µM*
O=C(NCc1ccccc1F)c1cccc(NC(=O)N2CCSc3ncccc32)c1 | nt | nt | -19.1% | -1.5% | nt | 5.9%
COc1ccccc1OCCN1CSC(=S)N(C)C1 | ? | 28.2µM* | ? | -21.5% | 3.4% | ?
CC1=C(C)/C(=N\OS(=O)(=O)c2ccc(C)cc2)C=CC1=O | 8.91µM* | ? | 2.82µM* | 3.98µM* | -35.6% | ?
Cn1nc([N+](=O)[O-])nc1S(C)(=O)=O | ? | ? | 12.6µM* | 20µM* | -0.9% | ?
Cc1c(C(=O)N(C)Cc2ccccc2)sc2nc(-c3ccc(F)cc3)cn12 | nt | nt | 12.6µM* | -60.6% | nt | ?
